Vaccinia mCherry: qHTS for Stage-Specific Inhibitors of Vaccinia Orthopoxvirus: mCherry Reporter Primary qHTS | AID 720579, 2013 | hit rate 0.63% among 310,000 | Potency, µM (titrated, usually from 36.5 µM), inactives show top-dose activity change, negative = inhibition, most hits filed as inhibitors | Vaccinia virus mCherry reporter infection, fluorescence; calls by dose curve; tested in A549 cells; further: potency means the concentration at half of the fitted maximal effect; nearly all actives have a fitted effect of over 35% in size
HCMV inh: qHTS Assay for inhibitors of the human cytomegalovirus (HCMV); HFF cells, HCMV-luciferase reporter, 72 h; hits give low values; activity change, negative = inhibition, % at 57.5 µM; hit rate 4.5% among 410,000; AID 1259415, 2018; in the data active means activity change below about -60%; inconclusive means no clear call, values can overlap the other calls; inactive means above about -39%
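Human foreskin fibroblasts infected with luciferase-reporter HCMV at MOI 1 PFU/cell, compounds at two doses. Luciferase measured 72 h post infection; normalized to buffer-only basal and Salinomycin (10uM) controls.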
TbPYK inhibitor: qHTS of Trypanosoma Brucei Inhibitors; hit rate 0.12% among 410,000; AID 624173, 2012; TbPYK enzyme, Kinase-Glo Plus ATP luminescence, 45 min; Potency, µM (doses to about 76.8 µM), without a hit: top-dose activity, negative = inhibition, most hits filed as inhibitors; further: potency means the concentration at half of the fitted maximal effect; nearly all actives have a fitted effect of over 50% in size
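Readout: single end-point luminescence (Kinase-Glo Plus, 10 min). Reaction conditions were TbPYK/substrate plus 130 uM ADP, 45 min at RT, pH 7.2 TEA buffer. No-enzyme wells served as controls, and data were normalized before concentration-response fitting.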
LmPK inhibitor: qHTS Assay for Inhibitors of Leishmania Mexicana Pyruvate Kinase (LmPK); purified LmPK, Kinase-Glo ATP luminescence, 1 h; hit rate 0.37% among 290,000; Potency, µM (doses to about 57.5 µM), for the others: at the highest dose activity change, negative = inhibition, hits mostly inhibitors; AID 1721, 2009; further: potency means the concentration at half of the fitted maximal effect
Target sequence (Q27686 whole entry, looked up): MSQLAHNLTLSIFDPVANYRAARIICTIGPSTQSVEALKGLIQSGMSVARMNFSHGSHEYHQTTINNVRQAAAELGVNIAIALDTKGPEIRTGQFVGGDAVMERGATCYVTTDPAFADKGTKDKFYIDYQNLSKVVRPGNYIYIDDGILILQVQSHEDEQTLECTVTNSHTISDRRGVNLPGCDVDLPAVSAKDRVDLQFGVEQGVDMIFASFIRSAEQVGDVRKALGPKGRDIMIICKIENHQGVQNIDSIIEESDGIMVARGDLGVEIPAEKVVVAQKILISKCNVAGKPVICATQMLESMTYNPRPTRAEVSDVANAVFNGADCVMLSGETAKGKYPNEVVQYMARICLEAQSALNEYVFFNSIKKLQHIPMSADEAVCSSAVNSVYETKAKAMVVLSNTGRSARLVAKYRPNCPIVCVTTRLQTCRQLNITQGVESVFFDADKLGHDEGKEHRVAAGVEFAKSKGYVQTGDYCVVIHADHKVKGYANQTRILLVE
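Pyruvate kinase activity monitored as ATP production (luciferase luminescence). Conditions: 0.1 nM enzyme, 0.5 mM PEP, 0.1 mM ADP, 1 h, RT; normalized against uninhibited and no-enzyme wells.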
Vaccinia Venus: qHTS for Stage-Specific Inhibitors of Vaccinia Orthopoxvirus: Venus Reporter Primary qHTS | hit rate 0.46% among 330,000 | Potency, µM (doses to about 36.5 µM), for the others: top-dose activity change, negative = inhibition, most hits filed as inhibitors | Vaccinia virus Venus reporter expression, fluorescence; calls by dose curve; tested in A549 cells; further: potency means the concentration at half of the fitted maximal effect; nearly all actives have a fitted effect of over 30% in size
An asterisk follows results filed as active; i = inactive; ? = inconclusive; . = no result given; ! = not active in a repeat; [ ] = dose if it differs, or a comment. Shown are actives, neighbours in structure and some others; about 5% of the full set was active somewhere. Unless noted, the call rests on the fitted dose curve; in most records, active means well fitted curve in the direction sought with a large enough effect; inconclusive means small, poorly fitted or top-dose-only effect, or another doubt; inactive means no such curve, though single readings can be large; an effect the other way counts as inactive or inconclusive. On the % scale 0 is the no-effect control and ±100 the full control effect.

SMILES	Vaccinia mCherry	HCMV inh	TbPYK inhibitor	LmPK inhibitor	Vaccinia Venus
O=C(Nc1cccc(S(=O)(=O)N2CCCCC2)c1)c1ccc2ncsc2c1	.	-9.3	1.4%	4.5%	.
CC(C)NC(=O)Nc1ccc2c(c1)N(C)C(=O)c1ccccc1S2	-28.7%	10.3	0.3%	.	-16.6%
O=[N+]([O-])c1ccc(C[n+]2cc(-c3ccc(Cl)c(Cl)c3)n3c2CCCCC3)cc1	.	-15.8	-1.6%	4.2%	.
Cc1ccnc(Sc2ccc([N+](=O)[O-])cn2)n1	.	-95.6*	-4.2%	-0.1%	.
O=C(COc1ccc2ccccc2c1Br)Nc1cccnc1	.	-16.1	-12.0%	-7.7%	.
O=C(Nc1ncc(Cc2ccc(SC(F)F)cc2)s1)c1ccc(OC(F)F)cc1	-1.1%	-86.4*	-6.4%	1.6%	?
c1ccc(CNCCN2CCNCC2)nc1	.	-25.6	-1.7%	1.1%	.
COc1ccc(C2=[N+](C)CCn3cccc32)c(OC)c1	?	-96.3*	-19.3%	0.2%	-21.1%
COc1nn(-c2ccccc2)c(=O)c(Cl)c1Cl	?	-102.2*	0.8%	-4.6%	28.2µM*
O=C(N/N=C/c1ccc(O)c2ncccc12)c1cccc(Br)c1	?	-98.9*	11.4%	-3.2%	?
CCN(CC(=O)NCc1ccc(F)cc1)C(=O)C1CC1C (stereo not given)	-12.1%	10.2	7.1%	0.6%	-3.5%
Cc1[nH]c2ccccc2c1/C=C/c1nc2ccccc2c(=O)n1-c1cccc([N+](=O)[O-])c1	-26.5%	-85.9*	-5.6%	-3.6%	-12.9%
COC(=O)c1ccc2c(c1)C(C)(C)C(/C=C/c1ccc(O)cc1)=[N+]2C	.	-102.4*	?	?	.
FC(F)(F)c1cccc(NC(=S)Nc2ccc(Cl)cc2Cl)c1	.	1.6	-12.1%	1.7%	?
Cc1cc(=O)[nH]c(N/N=C/c2ccc(-c3ccc(F)cc3)o2)n1	-12.6%	-20.7	-13.7%	-12.0%	-9.0%
CCc1ccc(N2CC(C(=O)Nc3ccc(F)cc3)CC2=O)cc1 (stereo not given)	-5.4%	-2.3	-3.0%	-3.6%	-10.3%
COc1cc(/C=N/Nc2nc3ccccc3o2)cc(OC)c1O	.	-21.7	.	3.6%	.
Cc1ccc(-n2c(C)cc(C(=O)COc3cccnc3[N+](=O)[O-])c2C)cc1	?	-98.6*	-0.9%	0.7%	-23.4%
CN1CCN(C(=O)CCN2C(=O)/C(=C/c3cccc(Br)c3)SC2=S)CC1	?	-16.7	-1.2%	0.3%	65.5%
CC(C)(Oc1ccc(Cl)cc1)C(=O)N1CC2ON=C(c3c(F)cccc3Cl)C2C1 (stereo not given)	.	-24.5	.	.	.
OCC1OC(Oc2c[nH]c3ccccc23)C(O)C(O)C1O (stereo not given)	i	-97.6*	1.3%	.	-8.7%
CC(Sc1nc2ccccc2c(=O)n1C)C(=O)Nc1ccc2c(c1)OCCO2 (stereo not given)	.	-80.1*	-2.7%	.	.
N#C/C(=N/Nc1ccc(OC(F)(F)F)cc1)C(N)=S	.	-98.4*	-3.0%	-4.8%	.
Cc1c(Cl)cccc1NC(=O)C(CCS(C)(=O)=O)N1Cc2ccccc2C1=O (stereo not given)	-12.4%	-10.9	-1.8%	.	-10.1%
COc1ccc(N2C(=O)/C(=C/c3ccc([N+](=O)[O-])cc3)C=C2c2ccccc2)cc1	i	-101.0*	-0.9%	-16.2%	3.9%
SMILES	Vaccinia mCherry	HCMV inh	TbPYK inhibitor	LmPK inhibitor	Vaccinia Venus
COc1ccc(-n2c(/C=C/c3c(C)[nH]c4ccccc34)nc3ccccc3c2=O)cc1	-21.7%	4.3	0.7%	.	-24.8%
CC(=O)Nc1ccc(/C=N/NC(=O)c2cc3ccccc3nc2C)cc1	-8.2%	-71.8*	-2.3%	0.5%	-6.4%
O=C1C(Cl)=C(Nc2ccc(O)cc2)C(=O)c2ccccc21	?	-99.5*	-9.1%	-7.9%	?
CCc1ccc2nc(N(CCCN(C)C)C(=O)c3ccc(S(=O)(=O)N4CCCC4)cc3)sc2c1	.	-35.9	5.3%	0.4%	.
Cc1ccc2c(c1)C(c1ccc(F)cc1)N(C(=O)c1cccc(C(F)(F)F)c1)CC(=O)N2 (stereo not given)	-12.1%	-107.0*	4.1%	.	-10.8%
Cn1ccnc1C1CCCCN1C(=O)c1cc(COc2ccc(F)cc2F)on1 (stereo not given)	-8.4%	-9.0	1.9%	-3.2%	-6.7%
C=CCNc1nc(N)c([N+](=O)[O-])c(Nc2ccccc2OC)n1	-3.8%	5.4	0.5%	0.9%	-24.7%
Cc1cc(C)cc(C(=O)NC(=S)Nc2ccc(Cc3ccncc3)cc2)c1	?	-74.1*	-11.6%	1.6%	-27.4%
Cc1nn(-c2ccccc2)c(C)c1/C=N/n1c(-c2ccccc2Br)n[nH]c1=S	-7.2%	-19.2	?	12.6µM*	-15.6%
COc1cc(S(=O)(=O)NCC2(N3CCCCC3)CCCCC2)ccc1NC(C)=O	-9.4%	-97.9*	1.2%	.	-5.4%
CC1(C)S[C@@H]2[C@H](NC(=O)[C@H](N)c3ccccc3)C(=O)N2[C@H]1C(=O)O	-1.3%	-60.3*!	8.0%	3.1%	-14.9%
CC(C)CCNC(=O)CN1C(=O)CSc2ccc(S(=O)(=O)N3CCC(C)CC3)cc21	-7.6%	-24.2	0.0%	.	-5.6%
COc1cc(/C=N/O)ccc1OCc1ccccc1Cl	i	5.2	-0.7%	-5.9%	-14.0%
CCc1ccc(NC(=O)NC2CCCCCCC2)cc1	-14.3%	90.5	2.2%	0.3%	-2.9%
O=C(c1c[nH]c(C(=O)N2CCN(Cc3ccccc3)CC2)c1)C1CCCCC1	.	-28.4	-2.6%	2.1%	.
COC(=O)[C@]12C[C@H](CC(=O)NCc3cccs3)C(=O)N(Cc3ccccc3)C1=C[C@H](C(C)C)O[C@@H]2C1CC1	.	-70.8*	.	.	.
Cc1ccc(S(=O)(=O)N(C)C)cc1NC(=O)COc1cccc(-n2cnnn2)c1	.	-31.4	0.0%	.	.
CCN(CC)S(=O)(=O)c1ccc(N2CCOCC2)c(NS(=O)(=O)c2ccc(C(C)C)cc2)c1	-9.1%	-24.4	-27.4%	-0.1%	-5.6%
COc1cccc2c1C(=O)c1c(O)c3c(c(O)c1C2=O)C[C@@](O)(C(=O)CO)C[C@@H]3O[C@H]1C[C@H](N)[C@H](OC2CCCCO2)[C@H](C)O1 (stereo not given in full)	311.2%	.	-8.0%	.	441.3%
COc1ccccc1C(=O)NCC1CCN(c2ccc(S(=O)(=O)N3CCOCC3)cc2)CC1	-28.9%	-76.1*	-0.5%	1.7%	-20.6%
CSc1ccc(CCNc2ncnc3onc(C)c23)cc1	-11.1%	-65.2*	-5.4%	.	-20.8%
COc1ccc(NC(=O)c2ccc(OC(F)F)cc2)cc1Cl	-23.0%	36.2	-5.3%	?	-22.6%
CC(/C=N/Nc1nncc(=O)[nH]1)=C\c1ccccc1	-11.6%	43.2	-0.6%	0.2%	-1.4%
CC(=O)C1=C(C)NC(SCC(N)=O)=C(C#N)C1C (stereo not given)	-4.7%[1.46 µM]	?	8.91µM*	15.2%	-8.8%
C=C1C(=O)O[C@@H]2[C@H]1CC[C@H](C)[C@]1(O)CCC(=O)[C@@]21C	.	-67.5*	4.8%	3.0%	.
SMILES	Vaccinia mCherry	HCMV inh	TbPYK inhibitor	LmPK inhibitor	Vaccinia Venus
CNC(=S)Nc1cccc([N+](=O)[O-])c1	-11.9%	-3.2	0.8%	7.6%	-12.1%
COc1ccc(OCc2cccc(C(=O)O)c2)cc1	-13.6%	-18.3	-19.0%	15.8µM*	-10.2%
CCCC1/C(=N/O)CC(c2ccccc2)NC1c1ccccc1 (stereo not given)	-14.1%	-101.2*	-4.7%	-2.6%	0.1%
CC1C/C(=N/N2C(=O)CSC2=S)CC(C)(C)C1 (stereo not given)	.	-70.2*	-0.6%	-1.1%	-4.5%
CCc1ccc2nc(N(CCCN(C)C)C(=O)c3ccc(C(=O)c4ccccc4)cc3)sc2c1	-23.6%	-98.4*	-5.9%	4.8%	-12.6%
CSCCC(N)C(=O)NC(CC(C)C)C(=O)NC(Cc1ccccc1)C(=O)O (stereo not given)	i	.	.	.	0.0%

Screening results: PubChem BioAssay, National Center for Advancing Translational Sciences (NCATS)
